# Screening data from PubChem.
# BRCT PPI green = qHTS Assay for Inhibitors of BRCT-Phosphoprotein Interaction (Green Fluorophore); BRCA1 BRCT-phosphopeptide binding, green fluorescence polarization; AID 875, 2007; Potency, µM (series often up to 76.9 µM), actives largely listed as inhibitors; 75,000 tested, 0.05% active
#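 Fluorescence polarization: His-tagged BRCT (~35 kDa BRCA1 C-terminus, 250 nM) bound to 100 nM fluorescein-labeled phosphorylated 10-aa BACH1 peptide, pH 7.3 phosphate buffer with DTT and Tween 20. Compounds incubated 12 min at room temperature; inhibition read as lowered polarization.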
# TSHR agonist = qHTS Assay for Agonists of the Thyroid Stimulating Hormone Receptor; Potency, µM (top dose mostly 57.1 µM), usual class: activators; HEK293-CNG-TSHR cells (CNG channel as cAMP sensor), membrane potential dye, cAMP; AID 926, 2007; 73,000 tested, 0.48% active; active = well fitted activation curve with a large enough effect in the main read-out, with a control signal flat, not every such curve was filed as active; inconclusive = small, poorly fitted or top-dose-only effect, or a change in a side signal; inactive = no such curve, though single readings can be large or run the other way; reference of the percent scale not stated here;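 note: the control signal comes from parental cells without the receptor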
#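 cAMP rise detected as CNG-channel membrane depolarization by fluorescent dye (emission 590 nm), 30 min after compound, following 60 min dye loading containing 100 uM RO 20-1724 at room temperature. Cells: TSHR/CNG HEK 293, with parental CNG HEK 293 as control.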
# HEK293 cAMP cs = qHTS Assay for Agonists of the Thyroid Stimulating Hormone Receptor: Activators of Intracellular cAMP Concentrations in Parental HEK 293; parental HEK293 CNG cAMP sensor, membrane potential fluorescence; Potency, µM (highest dose often 57.1 µM), actives largely listed as activators; 73,000 tested, 2.5% active; AID 938, 2007; note: nearly all actives have a fitted effect of over 55% in size
#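 Parental HEK 293 cells stably expressing a cAMP-gated CNG channel were loaded with membrane potential dye containing 100 uM RO 20-1724 for 60 min. Compound added for 30 min; depolarization read as fluorescence intensity at 590 nm.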
# TsaE inh = qHTS Assay for Inhibitors of YjeE; Potency, µM; purified YjeE enzyme, qHTS inhibition assay; 71,000 tested, 0.05% active; AID 605, 2007
#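 Fluorescence polarization of a BODIPY Texas Red–ADP probe (2 uM) bound to purified YjeE (10 uM) was read after 15 min room-temperature incubation with compounds. Loss of polarization marks inhibitors; ADP serves as titrated control.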
# Pol III holo inh = qHTS Assay for Inhibitors of DNA Polymerase III Holoenzyme System; reconstituted DNA polymerase III holoenzyme replication, biochemical; 71,000 tested, 0.25% active; Potency, µM (titrated, usually from 57.1 µM)
#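 Reconstituted *E. coli* holoenzyme (0.35 nM Pol III, 1 nM beta, 154 nM SSB, 2 nM primase) was preincubated with compound for 15 min at RT. Synthesis on 1.4 nM ssM13Gori ran 35 min, then was stopped with PicoGreen/EDTA and read as dsDNA fluorescence.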
# BRCT PPI red = qHTS Assay for Inhibitors of BRCT-Phosphoprotein Interaction (Red Fluorophore) | Breast cancer type 1 susceptibility protein (Homo sapiens), P38398 | 75,000 tested, 0.03% active | AID 892, 2007 | BRCT-phosphopeptide binding, red fluorescence polarization | Potency, µM (titrated, usually from 76.9 µM), actives largely listed as inhibitors
#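 Fluorescence polarization: 100 nM His-tagged BRCA1 BRCT with 100 nM TAMRA-labelled phospho-BACH1 decapeptide, phosphate buffer pH 7.3 with 150 mM NaCl, DTT, 0.01% Tween 20; 12 min RT. Binding inhibition seen as FP decrease.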
# Numbers stand for hits; – = inactive; ? = inconclusive; · = no result given; ! = a repeat was not active; [ ] = dose if it differs, or a comment. Hits are enriched below; roughly 3.2% of the tested compounds scored in any of these assays. Unless noted, calls come from the whole dose curve; as a rule, active = well fitted curve in the direction sought with a large enough effect; inconclusive = small, poorly fitted or top-dose-only effect, or another doubt; inactive = no such curve, though single readings can be large; an effect the other way counts as inactive or inconclusive.
SMILES,BRCT PPI green,TSHR agonist,HEK293 cAMP cs,TsaE inh,Pol III holo inh,BRCT PPI red
COc1ccc(C(C(=O)NC2CCCC2)N(C(=O)c2ccco2)c2ccc3c(c2)OCO3)cc1OC (configuration not stated),–,10µM,–,–,–,–
Cn1cc(/C(Cc2ccccc2)=N\O)c2ccccc21,–,20µM,–,–,–,–
COC(=O)[C@@]1(Cc2ccccc2)[C@H]2c3cc(C(=O)N(C)C)n(CCF)c3C[C@H]2CN1C(=O)c1ccccc1,–,?,25µM,–,–,–
Cc1cccc(C)c1NC(=O)CSc1nnc(-c2ccoc2C)n1C,–,–,–,–,–,–
CSCCC(NC(=O)c1ccccc1)C(=O)NC1CCCC1 (configuration not stated),–,–,–,–,–,–
Cc1ccc(C)c(NC(=O)c2ccc3c(c2)N(Cc2ccc(F)cc2)C(=O)CS3=O)c1 (configuration not stated),–,?,31.6µM,–,–,–
C=CCOc1ccccc1/C=N/O,–,?,25.1µM,–,–,–
CC(C)OC(=O)CSc1nnc(Cc2ccccc2)n1Cc1ccco1,–,?,5µM,–,–,–
CC(C)C(=O)NCCn1ccc2ccccc21,–,–,–,–,–,–
Cn1c(SCC(=O)OC2CCCCC2)nnc1-c1ccc2c(c1)OCO2,–,?,?,–,–,–
CCn1cc(C2=NOC(C(=O)Nc3ccc4c(c3)OCO4)C2)c(C)n1 (configuration not stated),–,?,1µM,·,·,–
CO[C@@H]1/C=C\O[C@]2(C)Oc3c(C)c(O)c4c(O)c(c(/C=N\N5CCN(C)CC5)c(O)c4c3C2=O)NC(=O)/C(C)=C\C=C/[C@H](C)[C@H](O)[C@H](C)[C@H](O)[C@H](C)[C@H](OC(C)=O)[C@@H]1C,·,–,–,–,–,·
c1ccc(COn2c(-c3ccccc3)nc3c2CCc2nonc2-3)cc1,–,?,25.1µM,–,–,–
C[N+](C)(C)CCN[N@@+]1(C)CCCc2ccccc21,–[15.4 µM],–[11.4 µM],–[11.4 µM],–,–[11.4 µM],–[15.4 µM]
CCCC/C=C/C(NC(=O)c1ccc(C(=O)OC)cc1)c1ccccc1 (configuration not stated),–,?,25µM,–,–,–
COC(=O)CC1C(C)(C)C(O)C2CC3=C4C=C(OC)OC(c5ccoc5)[C@]4(C)CCC3[C@@]1(C)C2=O (some centres not stated),–[3.08 µM],·,·,·,·,–
CCc1cc(Br)ccc1N1C(=O)C2CC=CCC2C1=O (configuration not stated),–,2.51µM,–[11.4 µM],–,–[11.4 µM],–
CCOC(=O)c1oc2ccccc2c1NC(=O)c1cccc(OC)c1,–,?,31.6µM,–,–,–
C=CCn1c(C)cc(C(=O)CSc2nnc(Cc3ccccc3)o2)c1C,–,?,?,–,–,–
COC(=O)c1cc(CSc2nc3ccc(C)cc3[nH]2)oc1C,–,?,20µM,–,–,–
Cc1nc(NCc2ccccc2)c2nc(-c3ccccc3)n(CCN3CCOCC3)c2n1,–,?,31.6µM,–,–,–
CCN(Cc1ccccc1)C(c1ccncc1)c1nnnn1C(C)(C)C (configuration not stated),–,?,?,–,–,–
CCCCC[C@H](O)/C=C\[C@H]1[C@H](C/C=C\CCCC(=O)O)[C@@H](O)C[C@H]1O (tested in a mixture with another compound),–,?,12.6µM,–,–,–
COc1cc(-c2noc(-c3cccs3)n2)cc(OC)c1OC,–,–,–,–,–,–
O=[N+]([O-])c1ccc2c(c1)Cc1cc(N=Cc3ccc4c(c3)OCO4)ccc1-2,–[15.4 µM],–[11.4 µM],–[11.4 µM],–,–[11.4 µM],–[15.4 µM]
SMILES,BRCT PPI green,TSHR agonist,HEK293 cAMP cs,TsaE inh,Pol III holo inh,BRCT PPI red
Nc1nonc1-c1nc2ccccc2n1CC(=O)N1CCN(c2ccc(F)cc2)CC1,–,?,25.1µM,–,–,–
COc1cccc(/C=N/n2c(C)nc3ccccc32)c1OC,–,?,16µM,–,–,–
Cc1[nH]c2ccccc2c1-c1cc(-c2cc(-c3c(C)[nH]c4ccccc34)nc(N)n2)nc(N)n1,–[15.4 µM],–[11.4 µM],–[11.4 µM],–,–[11.4 µM],–[15.4 µM]
O=C(c1cccs1)N(CC1CCCO1)c1nc(-c2ccccc2)cs1 (configuration not stated),–,?,16µM,–,–,–
COc1ccccc1-c1nccc(Nc2ccc(F)cc2)n1,–,?,?,–,–,–
CC(=O)n1c(COS(C)(=O)=O)nc2ccccc21,–[15.4 µM],–[11.4 µM],–[11.4 µM],–,–[11.4 µM],–[15.4 µM]
c1csc(CNc2ncncc2-c2ccc3c(c2)OCO3)c1,–,?,?,–,–,–
COc1ccc(Cn2c(=O)oc3ccc(C)cc32)cc1OC,–,·,–,–,–,–
C1CCC(N=C(NC23CC4CC(CC(C4)C2)C3)N2CCOCC2)CC1,–,?,25.1µM,–,–,–
CC(C)NC(=O)N1CC2(CCN(C(=O)c3cc(C(F)(F)F)cc(C(F)(F)F)c3)CC2)C1,–,?,?,–,–,–
CCCCC[C@H](O)/C=C\[C@@H]1[C@H](O)CC(=O)[C@@H]1CCCCCCC(=O)O,–,?,0.0025µM,–,–,–
O=C(c1ccco1)N1CCC2(CCCN(C(c3ccccc3)c3ccccc3)C2)CC1,–,–,–,–,–,–
O=C(Nc1ccccn1)c1cccc(S(=O)(=O)N2CCOCC2)c1,–,–,–,–,–,–
Cc1cccc(OCc2nnc(SCc3cc(=O)n4cc(Br)ccc4n3)o2)c1,–,?,12.6µM,–,–,–
C[C@H]1COC(=O)[C@H]2CCCN2C(=O)[C@@H](C)COC(=O)[C@H]2CCCN2C1=O,–[15.4 µM],–[11.4 µM],–[11.4 µM],·,·,–[15.4 µM]
Cc1noc(C)c1-c1nc(NCc2cccs2)c2ccccc2n1,–,?,?,–,–,–
Cc1ccc2c3c(c(SCC(=O)Nc4nonc4C)nc2c1)CCCC3,–,?,7.94µM,–,–,–
CC(C)CCSc1nc2c(c(=O)[nH]c(=O)n2C)n1CCc1ccccc1,–,?,10µM,–,–,–
CC(C)c1cccc2c([Si](C)(C)C)c3c(nc12)-c1cccc(=O)n1C3,–,?,25.1µM,–,–,–
COCCNS(=O)(=O)c1ccc(OCC(=O)OC)c(Cl)c1,–,20µM,–,–,–,–
